# From PubChem BioAssay
# PTHR1 agonist: activates the human parathyroid hormone receptor PTHR1 | 410,000 compounds, 0.075% hits | AID 743266 | HEK293 GP2 PTHR1 cells, GloSensor cAMP luminescence, 1 h | Q03431 | Potency, µM (series often up to 115 µM), inactives show at the top dose activation, actives largely listed as activators; also: potency is read from the fitted curve at half-maximal effect; nearly all actives have a fitted effect of over 55% in size
# Target sequence (Q03431 whole entry, looked up): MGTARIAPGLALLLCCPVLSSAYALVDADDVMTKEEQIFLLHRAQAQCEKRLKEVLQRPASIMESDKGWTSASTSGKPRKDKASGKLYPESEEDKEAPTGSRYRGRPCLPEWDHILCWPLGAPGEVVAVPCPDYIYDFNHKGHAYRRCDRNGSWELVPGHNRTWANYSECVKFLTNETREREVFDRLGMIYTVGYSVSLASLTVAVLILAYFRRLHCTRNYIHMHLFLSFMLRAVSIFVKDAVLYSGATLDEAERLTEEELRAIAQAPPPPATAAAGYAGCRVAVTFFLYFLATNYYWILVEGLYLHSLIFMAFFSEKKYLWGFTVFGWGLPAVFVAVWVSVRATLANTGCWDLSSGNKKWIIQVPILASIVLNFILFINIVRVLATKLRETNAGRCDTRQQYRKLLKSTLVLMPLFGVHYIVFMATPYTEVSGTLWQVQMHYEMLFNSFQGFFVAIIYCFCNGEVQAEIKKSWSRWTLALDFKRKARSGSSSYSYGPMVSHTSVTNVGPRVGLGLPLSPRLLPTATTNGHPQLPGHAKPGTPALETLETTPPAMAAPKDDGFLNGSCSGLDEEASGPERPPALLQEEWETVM
#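 HEK-293-derived GP2 cells expressing PTHR1 and a GloSensor cAMP reporter, 3,000/well, plated overnight, given luciferin plus IBMX (each 0.5 mM as added) for 1 h at 37 °C, then compound for 1 h at 37 °C. Luminescence was read after 15 min at room temperature.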
# RXFP1 agonist: RXFP1 (human) receptor agonism | Q9HBX9 | HEK293T-RXFP1 cAMP TR-FRET, 30 min; response scale: percent of porcine relaxin response, buffer zero | Potency, µM (series often up to 57.5 µM), for the others: at the top dose activation, actives largely listed as activators | 370,000 compounds, 0.3% hits; also: potency is read from the fitted curve at half-maximal effect; % is scaled to controls: 0 for no effect and ±100 for the full control effect; nearly all actives have a fitted effect of over 60% in size
#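 Agonist response is measured as cAMP accumulation in an RXFP1-transfected HEK293T line under PDE4 inhibition. Values are scaled between buffer-only and 29 nM porcine relaxin, and EC50s come from standard Hill equation fits.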
# GRP78 ERSR act: inducers of ER stress response in human glioma cells; Potency, µM, for the others: at the highest dose activation, usual class: activators; 420,000 compounds, 0.02% hits; U87-MG GRP78 promoter luciferase reporter, 16 h; also: potency is read from the fitted curve at half-maximal effect; series mostly up to about 76 µM; % of control where 0% means no effect; nearly all actives have a fitted effect of over 35% in size
#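 Stably transfected U87-MG human glioma cells carrying a GRP78-based luminescent sensor were seeded at 1000 cells/well, pin-dosed with compounds and incubated 16 h. Luciferase reagent was then added, and end-point luminescence was read after 10 min at room temperature.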
# hERG WT inh: blocks the wildtype human KCNH2 potassium channel; 340,000 compounds, 0.37% hits; U2OS, BacMam KCNH2, thallium flux FluxOr; stronger effect = lower value; activity change, % at 1.84 µM; Q12809;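 active = maximum activity change below -70%; inconclusive = maximum activity change between -70% and -50%; inactive = maximum activity change above -50%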; also: % is scaled to controls: 0 for no effect and ±100 for the full control effect
#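 U2OS cells were transduced with wild-type KCNH2 virus (2.03 x 10^8 / mL) for 4 h at room temperature, then cultured overnight at 37 C. Thallium flux was read with FluxOr dye. Rate constants were normalized to DMSO controls.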
# KCNH2 3.1 inh: blocks the human KCNH2 3.1 channel isoform; U2OS KCNH2 3.1, thallium flux FluxOr; stronger effect = lower value; activity change, % (tested at about 1.8 µM); 340,000 compounds, 0.95% hits; AID 720553;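 active = maximum activity change below -70%; inconclusive = maximum activity change from -70% to -50%; inactive = maximum activity change above -50%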;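 also: thallium influx rate constant from kinetic fluorescence after stimulation buffer; % is scaled to controls: 0 for no effect and ±100 for the full control effect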
#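 We transduce U2OS cells with the mutant 3.1 virus, culture them overnight, load FluxOr with Red40 quencher for 45 min, then add stimulation buffer and read kinetically for 2 min to derive a normalized rate constant.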
# RXFP1 antag: RXFP1 (human) relaxin receptor antagonism; 350,000 compounds, 0.59% hits; Q9HBX9; AID 1259400; HEK293-RXFP1, relaxin-stimulated cAMP HTRF, 30 min; stronger effect = lower value; activity change, negative = inhibition, % at 57.5 µM;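 active = activity change of -60% or lower, but not beyond a set lower limit; inconclusive = change between -60% and -40%, or beyond the set limit; inactive = change above -40%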; also: % is scaled to controls: 0 for no effect and ±100 for the full control effect
# * marks the source's active call; other numbers are inactive results; i = inactive; ? = inconclusive; / = not tested or not shown; [ ] = dose if it differs, or a comment. Only some compounds are listed: those with a hit (about 1.4% of all), similar ones and a draw of the others. Unless noted, calls follow the shape of the dose curve; as a rule, active = well fitted curve in the direction sought with a large enough effect; inconclusive = small, poorly fitted or top-dose-only effect, or another doubt; inactive = no such curve, though single readings can be large; an effect the other way counts as inactive or inconclusive.
SMILES,PTHR1 agonist,RXFP1 agonist,GRP78 ERSR act,hERG WT inh,KCNH2 3.1 inh,RXFP1 antag
O=C(NC(=S)Nc1cc([N+](=O)[O-])ccc1Cl)c1ccccc1,-1.8%,-0.1%,-0.6%,-168.4*,-154.0*,-6.7
Cc1ccccc1OCC(=O)Nc1sc(C(=O)Nc2cccc(C)c2C)c(C)c1C#N,-10.2%[57.5 µM],8.91µM*,-6.3%,-0.8,-7.0,-1.4
Cc1ccc(SC[C@H](Cc2ccccc2)N2CC[C@@H](C)CCC2=O)cc1,-49.9%,2.8%,-5.8%,-1.0,-125.9*,/
CCCCC(=O)Nc1ccc(C(=O)NNC(=O)c2ccco2)cc1,-5.9%[57.5 µM],0.2%,0.5%,-153.7*,-12.6,-25.9
O=C(COC(=O)CC(c1ccccc1)c1ccccc1)NCc1ccccc1,-50.3%,0.2%,-2.2%,2.9,-2.7,-3.6
COc1cccc(Cn2c(=O)c(-c3ccccc3)nc3cnc(N(C)C)nc32)c1,/,/,-1.1%,/,/,/
COC(=O)c1ccc(C(=O)OC)c(NC(=O)CN(c2ccc3c(c2)OCO3)S(C)(=O)=O)c1,-18.9%[57.5 µM],-0.3%,-3.3%,-9.3,-132.1*,-4.4
CCCc1oc(C(=O)O)cc1CN,17.8µM*,-0.4%,-3.2%,-4.9,1.8,-9.8
O[C@@H]1CCN2Cc3ccccc3N=C12,/,/,-8.2%,/,/,/
Cc1nn(-c2ccccc2)c(N)c1C(O)(CSc1nccn1C)C(F)(F)F (stereo unspecified),-1.9%[57.5 µM],-1.3%,-4.5%,-1.4,6.3,-3.7
CCCCC(=O)Nc1ccc(C(=O)NNC(=S)NC(=O)c2ccco2)cc1,?,-0.5%,-1.1%,-0.7,-7.2,1.1
O=C(CC1CCCC1)N1CCCC(Nc2cccc(F)c2)C1 (stereo unspecified),-16.2%,0.0%,-7.6%,-5.8,-5.7,-12.5
COc1ccc(C(=O)NCc2nnc(SCC(=O)N3CCCC3)o2)cc1OC,i,4.2%,-3.2%,6.0,3.5,6.0
CN(CC(=O)Nc1ccc(SC(F)F)cc1)C1CCCCC1,i,1.2%,3.9%,-37.3,-94.1*,-26.0
N=c1c2c3c(sc2ncn1CCN1CCOCC1)CCCC3,-6.1%,3.2%,-6.2%,-8.5,-4.6,0.0
Cc1cc(C)cc(OCC(=O)N(Cc2cccs2)c2ccc(Cl)cc2)c1,i,0.0%,0.8%,/,/,/
Cc1ccc([C@H]2C[C@H](n3cc(COC(=O)c4ccccc4)nn3)[C@@H](O)CN2C(=O)c2cccs2)cc1,-22.4%,/,1.1%,17.1,-13.5,9.1
CC(=O)Nc1sc(C)c(C)c1C(=O)OCC(=O)Nc1ccc(S(N)(=O)=O)cc1,-22.0%,/,-2.8%,11.0,15.3,-2.8
O=C(Cn1c(=O)c2c(ncn2Cc2ccccc2)n(Cc2ccccc2)c1=O)NC1CC1,i,0.0%,-6.3%,-2.9,-90.1*,-6.8
O=c1c2ccccc2ncn1Cc1ccc(Cl)cc1,i,0.7%,3.3%,1.8,-98.3*,9.9
O=c1c2ccccc2cnn1Cc1n[nH]c(=S)n1-c1ccc(F)c(Cl)c1,i,15.8µM*,-1.8%,1.3,-12.3,4.9
CCc1ccc(S(=O)(=O)Nc2cccc(-c3ccc4nncn4n3)c2)s1,-46.7%,1.3%,-3.3%,i,7.4,14.9
CC(=O)c1ccc(N2CCN(C(=O)c3nn(Cc4ccccc4)c(=O)c4ccccc34)CC2)cc1,-20.0%,1.2%,-2.4%,?,-86.0*,-8.4
COc1ccc(N2CCN(CC(O)COc3ccc(F)cc3)CC2)cc1 (stereo unspecified),-9.4%,2.0%,0.3%,18.2,-42.3,-0.6
O=C(CCc1nnc2ccc(NCc3ccco3)nn12)N1CCN(c2ccccc2F)CC1,-24.7%,6.8%,-3.3%,-4.2,-17.2,3.8
SMILES,PTHR1 agonist,RXFP1 agonist,GRP78 ERSR act,hERG WT inh,KCNH2 3.1 inh,RXFP1 antag
C[n+]1ccc(C(=O)NCCC[N+](C)(C)C)cc1/C=N/O,-22.1%,2.5%,-2.2%,20.5,-11.8,-0.1
COc1cc(CN2CCC(CO)(Cc3cccc(C(F)(F)F)c3)CC2)ccc1F,i,-0.3%,-4.2%,16.4,-30.0,-4.8
CCOc1cc(-c2ccc(OC(=O)c3ccc(Cl)cc3)c(OC)c2)cc(=O)c2c(C)oc(C)c12,-20.2%,-0.2%,-4.3%,/,/,-62.7*
O=C(COC(=O)c1n[nH]c2ccccc12)Nc1ccc(Cl)cc1[N+](=O)[O-],i,2.3%,2.8%,-2.1,15.3,-75.3*
O=c1c(-c2ccc3c(c2)OCCO3)coc2cc(OC3OC(CO)C(O)C(O)C3O)ccc12 (stereo unspecified),-36.0%,-1.6%,-8.7%,1.8,-6.4,-6.4
O=C(NCc1ccco1)c1cnn2c1NC(c1ccccc1)CC2C(F)(F)F (stereo unspecified),i,-0.5%,-4.3%,-13.0,10.9,1.3
CCN(CC)C(=O)c1cn(C)c(=O)c2cc(OC)c(OC)cc12,i,0.4%,-3.9%,4.4,-197.6*,-2.0
COc1cccc(OC)c1OCCCN1CCC(Cc2ccccc2)CC1,-24.0%,-1.1%,-2.9%,-10.4,-70.0*,-8.4
CCc1ccc2[nH]c(=O)c(CN(CCN(CC)CC)C(=S)NCc3ccco3)cc2c1,-30.0%,0.1%,-3.1%,25.9,-32.8,-10.3
O=C(Nc1ccc(F)cc1)c1ccc2[nH]c(=O)c(=O)[nH]c2c1,-17.5%,1.5%,-4.2%,-33.0,5.3,-2.8
CCCc1c(C)c2ccc(O)c(CN3CCN(c4ccc(F)cc4)CC3)c2oc1=O,-35.9%,0.3%,-1.1%,/,/,-13.9
Nc1nc(-c2ccccc2)c(-c2ccccc2)n1N,i,0.0%,?,-9.9,-7.3,-2.9
O=C(NC(=S)Nn1cnc2c(cnn2-c2ccccc2)c1=O)c1ccc(Oc2ccccc2)cc1,-18.3%,-0.2%,-2.9%,-18.4,-5.6,/
Cc1ccc(NC(=O)c2ncn(CCCN3CCN(Cc4cccc5ccccc45)CC3)n2)cc1C,-67.9%,/,-9.8%,-12.0,-72.0*,/
NC(=O)COC(=O)CC(c1ccccc1)c1ccccc1,i,-3.5%,-2.2%,8.3,-94.1*,-17.2
COc1ccc(C)cc1NC(=O)Cn1c(=O)oc2cc(S(=O)(=O)NCc3ccccc3)ccc21,-16.3%,-0.9%,-3.5%,/,/,-4.8
COc1ccc(C(=O)Nc2ccccc2N2CCN(C(=O)C(C)C)CC2)cc1Cl,i,3.2%,2.4%,-4.3,-2.8,-5.8
COC(=O)c1cc(S(=O)(=O)N(C)C2CCCCC2)c[nH]1,-0.2%,-3.9%,3.1%,12.6,-119.6*,-1.6
